High-throughput results deposited in PubChem BioAssay by National Center for Advancing Translational Sciences (NCATS).
MCF10A rerep = A quantitative high throughput screen for small molecules that induce DNA re-replication in MCF 10a normal breast cells. MCF 10A DNA re-replication, Hoechst nuclear intensity, 48 h. Potency, µM (series often up to 46.1 µM), actives largely listed as activators. actives 2.9% (n = 350,000). AID 624296, 2012; also: nearly all actives have a fitted effect of over 50% in size
RORg inh = qHTS for inhibitors of ROR gamma transcriptional activity; Potency, µM (highest dose often 53.6 µM), most hits filed as inhibitors; Drosophila S2 Gal4-RORgamma UAS-luciferase reporter, 20 h; actives 5.4% (n = 310,000); Nuclear receptor ROR-gamma (Mus musculus), P51450; also: nearly all actives have a fitted effect of over 60% in size
Target sequence (P51450 whole entry, looked up, the tested form may be a part): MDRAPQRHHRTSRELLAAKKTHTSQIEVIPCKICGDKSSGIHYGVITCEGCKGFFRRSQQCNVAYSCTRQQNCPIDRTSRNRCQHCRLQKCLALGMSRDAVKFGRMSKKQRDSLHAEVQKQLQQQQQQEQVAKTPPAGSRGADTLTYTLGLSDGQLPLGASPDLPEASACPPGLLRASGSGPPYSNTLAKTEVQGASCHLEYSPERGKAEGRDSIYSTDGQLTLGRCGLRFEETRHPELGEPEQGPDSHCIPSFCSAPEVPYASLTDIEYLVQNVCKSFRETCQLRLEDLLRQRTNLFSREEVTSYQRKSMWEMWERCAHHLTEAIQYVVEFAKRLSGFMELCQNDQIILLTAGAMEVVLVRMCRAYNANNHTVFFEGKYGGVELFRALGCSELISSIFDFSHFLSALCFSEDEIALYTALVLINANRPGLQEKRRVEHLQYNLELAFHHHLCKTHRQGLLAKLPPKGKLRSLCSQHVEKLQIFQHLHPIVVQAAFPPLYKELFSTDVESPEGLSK
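Luciferase reporter read in Schneider cells carrying Gal4-RORγ (mouse) and UAS-Photinus luciferase; cells given compound 1 h before 700 uM copper sulfate induction, then incubated 20 h at ambient temperature.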
SW480 rerep = A quantitative high throughput screen for small molecules that induce DNA re-replication in SW480 colon adenocarcinoma cells; AID 624297, 2012; Potency, µM (top dose mostly 46.1 µM), hits mostly activators; SW480 DNA re-replication, Hoechst DNA content imaging, 48 h; actives 1.8% (n = 340,000); also: nearly all actives have a fitted effect of over 55% in size
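Per well, 250 cells were exposed to pinned compound for 48 hr. Nuclear DNA was visualised with Hoechst (40 min, 37 C) and total object intensity recorded by fluorescence scanning.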
Gal4-VP16 FLuc = VP16 counterscreen qHTS for inhibitors of ROR gamma transcriptional activity; Drosophila S2 Gal4-VP16 UAS-luciferase, luminescence, 20 h; Potency, µM (top dose mostly 53.6 µM), hits mostly inhibitors; actives 3.5% (n = 310,000);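 also: Gal4-VP16 expression switched on by copper sulfate through the metallothionein promoter; nearly all actives have a fitted effect of over 50% in size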
Giardia killer = Small Molecules that selectively kill Giardia lamblia: qHTS | Giardia lamblia trophozoite viability | activity change, % at 7.66 µM, hits read low | actives 0.15% (n = 340,000) | AID 540267, 2011; in the data active = activity change below about -80%; inconclusive = between about -30% and that limit;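 also: parasites exposed to compound for two days anaerobically before the ATP read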
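ATP-content bioluminescence gauges trophozoite survival. Cells (100/well) receive compound and incubate anaerobically for 48 hrs at 37 deg C; detection reagent follows for 15-30 min at room temperature.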
Chronic BCR inh = qHTS Assay to Find Inhibitors of Chronic Active B-Cell Receptor Signaling. ABC-DLBCL IkBa-CBG/CBR reporter, luminescence ratio, 4 h. actives 0.05% (n = 340,000). AID 493014, 2011. Potency, µM (highest dose often 46.1 µM), hits mostly inhibitors; active = well fitted inhibition curve with a large enough effect in the signal ratio, with a control signal flat, not every such curve was filed as active; inconclusive = small, poorly fitted or top-dose-only effect, or effect the other way, or a change in a side signal; the % refers to the signal ratio
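TMD8 human ABC-DLBCL cells with doxycycline-inducible IκBα–green luciferase fusion and unfused red luciferase, in 0.5% FBS medium; compounds up to 46 uM, 4 h at 37C. Green/red luminescence ratio, filter-overlap corrected, fitted to concentration-response curves.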
Each line names hits and unclear results; the compound was inactive in the other large screens. An excerpt weighted towards active compounds, which were near 8.3% of everything screened. Unless noted, calls follow the shape of the dose curve; as a rule, active = well fitted curve in the direction sought with a large enough effect; inconclusive = small, poorly fitted or top-dose-only effect, or another doubt; inactive = no such curve, though single readings can be large; an effect the other way counts as inactive or inconclusive.

Cc1c(Cl)cccc1NC(=S)NCCc1ccccn1	MCF10A rerep inconclusive, RORg inh 2.5µM, Gal4-VP16 FLuc 8.9µM
COc1ccccc1NC(=S)NC1CCCCCCCCCCC1	RORg inh 2.8µM, Gal4-VP16 FLuc inconclusive
CC1CCCN(Cc2csc(N)n2)C1 (stereo not drawn)	SW480 rerep inconclusive
Cc1cc(C)c(C)c(S(=O)(=O)N2CCN(c3ncnc4ccccc34)CC2)c1C	MCF10A rerep 18µM (no result: RORg inh, Gal4-VP16 FLuc)
Cc1noc(C)c1C(=O)Nc1ccc(S(=O)(=O)N2CCCCC2)cc1	RORg inh inconclusive
CCOC(=O)CSc1nc2sc3c(c2c(=O)[nH]1)CC(C)(CC)OC3 (stereo not drawn)	none
CCOc1ccc(C(=O)NNC(=O)CN2C(=O)C3CC=CCC3C2=O)cc1OC (stereo not drawn)	none (no result: RORg inh, Gal4-VP16 FLuc)
CCOc1cc(C(=O)Oc2cc(C)[nH]c(=O)c2[N+](=O)[O-])cc(OCC)c1OCC	none
CCOc1cc2c(cc1O)CCC1C2CCC2(C)C(O)CCC12 (stereo not drawn)	MCF10A rerep 1.16µM, SW480 rerep inconclusive (no result: RORg inh, Gal4-VP16 FLuc, Chronic BCR inh)
CN(CC(=O)NCCc1ccc(S(N)(=O)=O)cc1)CC(=O)Nc1ccc(Cl)c(C(F)(F)F)c1	none (no result: RORg inh, Gal4-VP16 FLuc, Chronic BCR inh)
CC1CCN(Cc2cc(=O)oc3cc(O)c(Cl)cc23)CC1	MCF10A rerep 15µM, SW480 rerep inconclusive, Chronic BCR inh inconclusive
Cc1cccc(NC2=NC(=S)N(CC#N)C23CCCCC3)c1	RORg inh 11µM, Gal4-VP16 FLuc inconclusive, Chronic BCR inh inconclusive
CC(=O)NC(=S)Nc1ccccc1N1CCCCC1	RORg inh 2.5µM, Gal4-VP16 FLuc 7.1µM
Cc1cc(NC(=O)c2ccc(F)cc2F)n(-c2nc3ccccc3[nH]2)n1	MCF10A rerep inconclusive, RORg inh 1.1µM, Gal4-VP16 FLuc 1.8µM
Cc1ccc(S(=O)(=O)NC(C)(C)C)cc1C(=O)OCC(=O)N1CCCC1=O	none (no result: RORg inh, Gal4-VP16 FLuc)
O=C(CSc1nc2ncc(Br)cc2[nH]1)Nc1ccc2c(c1)OCO2	RORg inh inconclusive
CCOc1ccc(-c2[nH]ncc2-c2ccc(Cl)cc2)c(O)c1	MCF10A rerep inconclusive, RORg inh 11.2µM, SW480 rerep inconclusive, Gal4-VP16 FLuc inconclusive
CCOc1ccc2nc(N(CCCN(C)C)C(=O)c3ccc(S(=O)(=O)N4CCc5ccccc5C4)cc3)sc2c1	MCF10A rerep inconclusive, RORg inh 10µM, SW480 rerep inconclusive, Gal4-VP16 FLuc inconclusive
CCCC1=NN(C(=O)CCc2ccccc2O)C(O)(C(F)(F)F)C1 (stereo not drawn)	RORg inh inconclusive, Gal4-VP16 FLuc inconclusive
CC(=O)Nc1cccc(C(=O)NCc2ccc3c(c2)CCN3C(=O)c2ccc(F)cc2)c1	none (no result: MCF10A rerep, RORg inh, SW480 rerep, Gal4-VP16 FLuc, Giardia killer)
Cc1ccc(-c2nc(=Nc3c(C)cc(C)cc3C)sn2-c2ccccc2)cc1	none (no result: MCF10A rerep, RORg inh, SW480 rerep, Gal4-VP16 FLuc, Chronic BCR inh)
Cc1ccc(C(=O)N2CCc3ccccc32)o1	RORg inh inconclusive
O=C(NC(=S)NCC1CCCO1)c1ccc([N+](=O)[O-])cc1 (stereo not drawn)	RORg inh 13µM
Cc1ccc(C)c(NC(=O)CN(C)S(=O)(=O)c2cccc3cccnc23)c1	Chronic BCR inh inconclusive
COc1ccc(NC(=O)CNc2ccccc2N2CCCC2=O)cc1S(=O)(=O)N1CCOCC1	none (no result: RORg inh, Gal4-VP16 FLuc)
CCC1(C)Cc2c(sc3nc(NN)n(C)c(=O)c23)CO1 (stereo not drawn)	MCF10A rerep 20.6µM, SW480 rerep inconclusive, Gal4-VP16 FLuc 14.1µM, Chronic BCR inh inconclusive
Cc1ccc(CN2CCCCC2C(=O)Nc2ccc(Oc3cccnc3)cc2)o1 (stereo not drawn)	MCF10A rerep 15µM, SW480 rerep 16µM, Chronic BCR inh inconclusive
S=c1[nH]nc(-c2cccnc2)n1-c1ccccc1	RORg inh 7.94µM, Gal4-VP16 FLuc inconclusive
Cc1ncsc1CCOC(=O)c1ccc([N+](=O)[O-])cc1	none
CCCCOC(=O)c1ccc(NC(=O)c2c(OC)cccc2OC)cc1	RORg inh inconclusive
Cc1ccn2c(-c3csc(NCc4ccco4)n3)c(C)nc2c1	RORg inh 12.6µM, Gal4-VP16 FLuc inconclusive, Giardia killer inconclusive
CC(=O)Oc1ccc2nc(-c3ccco3)oc(=O)c2c1	RORg inh inconclusive, Chronic BCR inh inconclusive
O=C(/C=C/c1ccc(S(=O)(=O)N2CCOCC2)cc1)NC(=S)Nc1ccc(N2CCOCC2)cc1	RORg inh 5.62µM
S=C(NCCc1ccccn1)Nc1ccc(Cl)cc1Cl	RORg inh 5µM, SW480 rerep inconclusive, Gal4-VP16 FLuc inconclusive
COc1ccccc1NC(=S)N(Cc1ccco1)Cc1cc2cc(C)c(C)cc2[nH]c1=O	MCF10A rerep 2.06µM, SW480 rerep 5.8µM, Gal4-VP16 FLuc inconclusive
CC(=O)c1c(C)[nH]c(C(=O)OCc2ccc([N+](=O)[O-])cc2)c1C	RORg inh inconclusive
COc1ccc(-c2cc(-c3cc(OC)ccc3O)[nH]n2)cc1	MCF10A rerep inconclusive, RORg inh inconclusive, Gal4-VP16 FLuc inconclusive, Chronic BCR inh inconclusive
CCN(CC)S(=O)(=O)c1ccc(N/N=C(\C)c2ccc(OC)cc2O)nc1	RORg inh 0.71µM, SW480 rerep inconclusive, Gal4-VP16 FLuc 2.5µM, Chronic BCR inh inconclusive
Cc1ccc(OCCNC(=O)c2cccc(S(=O)(=O)NCc3ccccc3)c2)cc1	MCF10A rerep 6.51µM, SW480 rerep 6.51µM, Chronic BCR inh inconclusive (no result: RORg inh, Gal4-VP16 FLuc)
C/C(=C(/CCOC(=O)C(C)C)SS/C(CCOC(=O)C(C)C)=C(\C)N(C=O)Cc1cnc(C)nc1N)N(C=O)Cc1cnc(C)nc1N	none (no result: Giardia killer, Chronic BCR inh)
CC(=O)N(c1ccc(Cl)cc1)C1SC(=O)N(c2ccc(C)cc2)C1=O (stereo not drawn)	none (no result: MCF10A rerep, RORg inh, SW480 rerep, Gal4-VP16 FLuc, Chronic BCR inh)
N=c1n(CCN2CCCCC2)c2ccccc2n1CC(=O)c1ccc(Cl)c(Cl)c1	MCF10A rerep 10.3µM, SW480 rerep inconclusive, Chronic BCR inh inconclusive
CCC1=Nc2cc(C(=O)NCC3CCCO3)ccc2Sc2ccc(Cl)cc21 (stereo not drawn)	MCF10A rerep 11.6µM, SW480 rerep inconclusive, Chronic BCR inh inconclusive
CC1CCc2c(sc3ncnc(SC(C)C(=O)NCC4CCCO4)c23)C1 (stereo not drawn)	MCF10A rerep inconclusive, Chronic BCR inh inconclusive (no result: RORg inh, Gal4-VP16 FLuc)
O=C(Nc1ccc(N2CCOCC2)cc1)Nc1ccc2nc(-c3ccco3)c(-c3ccco3)nc2c1	MCF10A rerep 9.2µM, RORg inh inconclusive, Gal4-VP16 FLuc inconclusive, Chronic BCR inh inconclusive
O=c1onc(-c2ccccc2Cl)n1-c1ccccc1Cl	none (no result: RORg inh, Gal4-VP16 FLuc, Chronic BCR inh)
